Data published in PubChem BioAssay (NCI).
Values joined by “and” are separate entries in the source; they are usually repeats but may differ in a detail not shown here. Identical values can stand only once. This is part of a sample that, as a whole, favours compounds with a hit. Of some 83,000 tested, about 20% had one in any assay.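 Single-dose data. Exposure time 48 hours. Values below 10 considered active.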 Unmarked numbers belong to inactive results. Active and inactive are the calls of the source.

Columns and labels:
Assay in all cases: NCI-60 one-dose screen, 48 h (100 = growth as untreated, 0 = no growth, -100 = all killed)
Details in all cases: 10 µM unless noted
[1] = system: T-47D breast
[2] = system: BT-549 breast
[3] = system: MDA-MB-435 melanoma
[4] = system: SW-620 colon
[5] = system: MCF7 breast
[6] = system: HCT-116 colon
[7] = system: HCC-2998 colon
[8] = system: KM12 colon
[9] = system: MDA-MB-468 breast

Row | Structure (SMILES) | growth [1] | growth [2] | growth [3] | growth [4] | growth [5] | growth [6] | growth [7] | growth [8] | growth [9]
1 | O=C(NN1C(=O)/C(=C/C=C/c2ccc([N+](=O)[O-])o2)SC1=S)c1ccncc1 | -59.4% (active) | -91.7% (active) | -83.7% (active) | -69.6% (active) | -53.4% (active) | -41.5% (active) | -96.2% (active) | -94.3% (active) | -73.9% (active)
2 | COc1ccc(NC(=O)Cn2c(/C=C/c3ccc([N+](=O)[O-])cc3)nc3ccccc3c2=O)cc1 | 56.1% | 106% | 84.2% | 70.5% | 73.9% | 35.6% | 67.5% | 82.7% | 52%
3 | CC1=C(C)C(=O)C(N2CCSCC2)=CC1=O | 105% | 91% | 112% | 97.3% | 99.6% | 93% | 109% | 105% | 60.4%
4 | Cc1nc2sccn2c1-c1nnc(SCc2ccccc2)o1 | 74.5% | 119% | 97.4% | 105% | 74.2% | 91.6% | 103% | 98.5% | 52%
5 | N#Cc1c(-c2ccc(F)cc2)nc(SCc2ccccc2)nc1N1CCNCC1 | -75.9% (active) | -97.4% (active) | -83.6% (active) | -78.7% (active) | -84.7% (active) | -96.9% (active) | -64.6% (active) | -84.3% (active) | -64.3% (active)
6 | N#Cc1c(NC(=O)N2CCOCC2)n(-c2ccc(OC(F)(F)F)cc2)c2cc(F)ccc12 | 77.4% | 139% | 92.4% | 110% | 89% | 80.5% | 110% | 92.5% | 89.1%
7 | Cc1cc(Cl)ccc1NC(=O)Nc1ccc(-c2ccc3c(c2)NC(=O)/C3=C\c2ccc[nH]2)cc1 | 26.4% | 79.1% | 98.6% | 89.3% | 18.7% | 108% | 118% | 25.8% | -2.85% (active)
8 | CC(=O)c1c2c(c3ccc4c5ccccc5ccc4n13)C(=O)c1ccccc1C2=O | 92.5% | 113% | 98.3% | 107% | 58% | 102% | 94.3% | 85.8% | 84.2%
9 | CC(C)(C)c1cc(-c2cc(-c3ccccc3)[nH]c(=O)c2C#N)cc(C(C)(C)C)c1 | 36.4% | -3.78% (active) | 56.9% | 66.1% | 71.8% | -35% (active) | 59.8% | 81.3% | 37.8%
10 | O=C(N/N=C/c1ccc(Br)o1)c1[nH]c2ccc(Br)cc2c1-c1ccccc1 | 27.1% | -27.8% (active) | -29.1% (active) | 6.96% (active) | 0.0933% (active) | -13.3% (active) | -7.57% (active) | -1.58% (active) | 5.25% (active)
11 | O=C1N/C(=N\c2nccs2)S/C1=C\c1ccc([N+](=O)[O-])cc1 | 15.2% | 35.5% | 22.2% | 20.9% | 9.68% (active) | -1.76% (active) | 22.7% | 14.2% | -14.6% (active)
12 | Nc1nn2c(-c3cc4cc(Br)ccc4oc3=O)ccnc2c1N=Nc1ccc(Br)cc1 | 29.2% | 40.7% | 69.5% | 43.2% | 39.5% | 16.2% | 39.2% | 51.7% | 39%
13 | CN1C(=O)C2(C(C#N)=C(c3ccc(Cl)cc3)Nc3c2c(-c2ccccc2)nn3-c2ccccc2)c2ccccc21 (stereo not given) | 84.6% | 93.8% | 97.1% | 106% | 73.8% | 73.8% | 87% | 94.9% | 95.4%
14 | CN(C)c1nc(NCCNS(=O)(=O)c2ccc(C(=O)/C=C/c3ccc(Cl)cc3)cc2)nc(N2CCOCC2)n1 | 10.3% | 12.8% | -53.6% (active) | -66.9% (active) | -67% (active) | -95.5% (active) | -94.4% (active) | -76.9% (active) | -83.2% (active)
15 | CCC(=O)c1cc(C(=O)OC)c2ccc3c4ccccc4ccc3n12 | 75.8% | 112% | 93.6% | 84.4% | 80.5% | 35% | 99.8% | 84.7% | 83.6%
16 | O=C(c1cc2cc(OCCCN3CCC3)ccc2[nH]1)N1C[C@@H](CCl)c2c1cc(OCc1ccccc1)c1ccccc21 | -11.6% (active) | -48% (active) | -78.8% (active) | 0.696% (active) | -9.07% (active) | -80.6% (active) | -77.1% (active) | -5.46% (active) | -76.3% (active)
17 | C#CCN(C)CCCOc1ccc(N(C)C(=O)c2cc(C(C)C)c(O)cc2O)cc1Cl | 11% | 9.45% (active) | 4.66% (active) | 12.2% | 7.62% (active) | 7.57% (active) | -38.4% (active) | 5.69% (active) | -30.8% (active)
18 | O=C(N/N=C/c1ccoc1)c1[nH]c2ccc(Br)cc2c1-c1ccccc1 | -74.7% (active) | -90.3% (active) | -96% (active) | -83.6% (active) | -70.3% (active) | -75.8% (active) | -100% (active) | -25.4% (active) | -88.5% (active)
19 | Cn1cc(-c2cc3nc(-c4cn(C)c5ncccc45)cc(N)n3n2)c2cc(F)ccc21 | 37.8% | 35.4% | 83.1% | 61% | 68.2% | 10.2% | 39.8% | 61.8% | 7.65% (active)
20 | COc1cc2cc(C(=O)N3C[C@@H](CCl)c4c3cc(OC(=O)N(C)CCSSCCN3CCOCC3)c3ccccc43)[nH]c2c(OC)c1OC | -6.52% (active) | -58.5% (active) | -41.2% (active) | 6.21% (active) | -33.5% (active) | -12.9% (active) | -58.7% (active) | -31.1% (active) | -77.3% (active)

Row | Structure (SMILES) | growth [1] | growth [2] | growth [3] | growth [4] | growth [5] | growth [6] | growth [7] | growth [8] | growth [9]
21 | Cc1ccc(C2CC(c3ccc(S(=O)(=O)NCCNc4nc(N(C)C)nc(N5CCOCC5)n4)cc3)=Nc3c(N)nc(N)nc3N2)cc1 (stereo not given) | 43.8% | 35.2% | 63.6% | 81.2% | 27.6% | 38.7% | 47.9% | 47.9% | 24.2%
22 | CCOC(=O)c1ccc(NC(=S)NC(=O)c2cccc(NC(=O)c3ccc(C)cc3)c2)cc1 | 67.9% | 63.3% | 86.1% | 68.2% | 64.2% | 49.1% | 98.4% | 97.5% | 94.1%
23 | COc1cc(C2CC(c3ccc(Cl)cc3)=Nc3c(N)nc(N)nc3N2)ccc1Oc1nc(Nc2ccc(F)cc2)nc(N(C)C)n1 (stereo not given) | 71.3% | 62.4% | 44% | 35.5% | 2.22% (active) | -5.37% (active) | -3.35% (active) | 32% | -22.4% (active)
24 | COc1ccc2[nH]c(=O)cc(-n3ncc(C(=O)/C=C/c4cc(OC)c(OC)c(OC)c4)c3C)c2c1 | 5.38% (active) | -57.2% (active) | 1.51% (active) | -51.9% (active) | 1.39% (active) | -52.9% (active) | -93.9% (active) | -37.2% (active) | -71.1% (active)
25 | COc1ccc2c(c1)C(Sc1ccc(Br)cc1)c1c(nc(N)c(C#N)c1N)O2 (stereo not given) | 80.3% | 56.1% | 88% | 80.1% | 61.9% | 75.1% | 111% | 74.7% | 97.1%
26 | CC(=O)Nc1cccc(-n2c(COc3ccc(Br)cc3)nc3ccccc32)c1 | 88.5% and 109% | 109% and 97.2% | 107% and 103% | 97.9% and 103% | 82.3% and 97.2% | 101% and 102% | 129% and 112% | 103% and 101% | 81.7% and 102%
27 | COc1ccc(C2=NN(C(=O)[C@H]3[C@@H](c4ccco4)c4sc(=O)[nH]c4S[C@@H]3C)C(c3ccc4ccccc4c3)C2)cc1 (stereo not given in full) | 9.22% (active) | 76.2% | 41.8% | 24.9% | 13.1% | 16.1% | 27.3% | 33.9% | -14.6% (active)
28 | O=C(N/N=C/c1ccc(Cl)o1)c1[nH]c2ccc(Br)cc2c1-c1ccccc1 | 29.8% | -25.9% (active) | -47.9% (active) | -29.6% (active) | 1.67% (active) | -56.1% (active) | -26% (active) | 2.65% (active) | -9.32% (active)
29 | CC(C)(C)C(=O)c1c2c(c3ccc4c5ccccc5ccc4n13)C(=O)c1ccccc1C2=O | 95.6% | 101% | 103% | 102% | 75% | 90.7% | 112% | 94.4% | 98.7%
30 | Cc1ccc(-c2cc(C(=O)N=Nc3c(O)[nH]c4ccc(F)cc34)c3ccccc3n2)cc1 | 39.9% | 39.1% | 61% | 19.4% | 18% | 21% | 35.9% | 51.2% | 31.1%
31 | O=C(Nc1ccc(-c2ccc3c(c2)NC(=O)/C3=C\c2ccc[nH]2)cc1)Nc1ccc(Cl)c(C(F)(F)F)c1 | 16.5% | 5.89% (active) | 3.54% (active) | 27.6% | 3.21% (active) | 2.62% (active) | 48.4% | 22.3% | -18.4% (active)
32 | c1n[nH]cc1-c1nc2ccc3[nH]ncc3c2c2c1CC1(CCOCC1)CC2 | 13.5% | 10.9% | 29.3% | 17.9% | 31.8% | 11.1% | 41.1% | 47.3% | 5.4% (active)
33 | COc1cc(-c2ccc3ncnc(N4CCc5ccc(Cl)cc54)c3c2)cnc1Cl | 8.82% (active) | 5.89% (active) | 32.8% | 17.4% | 3.58% (active) | 8.7% (active) | 28% | 33.2% | -16.8% (active)
34 | S=C(Nc1ccc(OCc2nc3ccc(Cl)cc3[nH]2)cc1)NC1CCCCC1 | 17.3% | 13.5% | -10.4% (active) | -7.01% (active) | 0.799% (active) | -31.6% (active) | -69.5% (active) | -12.5% (active) | -30.8% (active)
35 | COc1ccc(NC(=O)Cn2c(/C=C/c3cccc(Br)c3)nc3ccccc3c2=O)cc1 | -16.6% (active) | 56.1% | 67% | 32.2% | 34.2% | 26.2% | 84.5% | 87.7% | 77.6%
36 | COc1cc(/C=C/C(=O)c2cnn(-c3cc(=O)[nH]c4ccc(Cl)cc34)c2C)cc(OC)c1OC | -31.4% (active) | -47% (active) | -9.26% (active) | -45.8% (active) | -37.6% (active) | -67.6% (active) | -93.5% (active) | -28.4% (active) | -83.1% (active)
37 | Cn1cc(-c2cc(N)n3nc(-c4c[nH]c5ccccc45)cc3n2)c2cc(F)ccc21 | 15.8% | 98.3% | 14.6% | -76.8% (active) | -7.62% (active) | -71.3% (active) | -65.5% (active) | -33.9% (active) | 8.2% (active)
38 | Clc1ccc2c(NCCNC34CC5CC(CC(C5)C3)C4)ccnc2c1 | -47.2% (active) | -86.5% (active) | -72.3% (active) | -47.1% (active) | -78.7% (active) | -40.1% (active) | -89.5% (active) | -96.8% (active) | -92.3% (active)
39 | O=C1CCC(N2C(=O)c3cccc(NCCCCCC(=O)N4CCN(c5ccc6nc7c(nc6c5C(F)(F)F)C(=O)c5ncccc5C7=O)CC4)c3C2=O)C(=O)N1 (stereo not given) | -41.1% (active) | -76.8% (active) | -79.8% (active) | -50.9% (active) | -71.6% (active) | -86% (active) | -98% (active) | -49.6% (active) | -49.9% (active)
40 | Cc1[nH]nc2ccc3nc(-c4cnn(CCO)c4)c4c(c3c12)CCCC4 | 34.5% | 46.3% | 18.7% | 29% | 52.6% | 33.8% | 45.6% | 18.8% | -0.783% (active)
